Screens: PubChem, The Scripps Research Institute Molecular Screening Center
PP1 counter – counter-screen for PP5 inhibitors: inhibitors of human PP1-alpha; purified PP1alpha, OMFP fluorescence; inhibition, % at 6.7 µM; actives 0.9% (n = 320,000); P62136;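 active means inhibition above the mean inhibition of all tested compounds plus 3 SD, computed separately for each screening campaign, cut at about 15% in these data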
Target sequence (P62136 whole entry, looked up): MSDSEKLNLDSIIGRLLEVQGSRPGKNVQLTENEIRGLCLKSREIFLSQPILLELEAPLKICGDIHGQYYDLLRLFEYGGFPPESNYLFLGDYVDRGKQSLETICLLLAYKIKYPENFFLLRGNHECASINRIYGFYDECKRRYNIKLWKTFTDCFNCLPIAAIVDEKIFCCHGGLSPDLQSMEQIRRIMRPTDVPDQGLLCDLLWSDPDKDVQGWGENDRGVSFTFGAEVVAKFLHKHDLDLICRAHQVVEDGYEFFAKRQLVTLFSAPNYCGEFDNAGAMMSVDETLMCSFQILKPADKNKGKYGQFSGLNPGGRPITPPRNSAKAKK
pPAFAH FP inh – inhibitors of human plasma PAF acetylhydrolase (pPAFAH). Q13093. recombinant pPAFAH, FP-rhodamine probe fluorescence polarization. inhibition, % at 3.39 µM. actives 1.5% (n = 330,000). AID 463082;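 active means inhibition above the mean inhibition across the screen plus 3 SD, cut at about 25% in these data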;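 further: inhibitors block binding of the rhodamine activity-based probe so polarization drops; 0% = enzyme with DMSO and 100% = wells lacking pPAFAH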
PP5 inh – blocks human protein phosphatase 5 activity | inhibition, % at 6.7 µM | purified PP5c, OMFP substrate fluorescence | P53041 | actives 0.18% (n = 320,000);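 active means inhibition above the campaign's mean inhibition across all tested compounds plus 3 SD, cut at about 9.5% in these data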;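 further: 0% = DMSO only and 100% = 100 µM cantharidin control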
PAFAH1B3 FP inh – blocks human PAF acetylhydrolase 1B catalytic subunit 3. recombinant PAFAH1B3, FP-rhodamine probe, fluorescence polarization. inhibition, % at 3.39 µM. actives 0.28% (n = 340,000). AID 492972;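 active means inhibition above the screen-wide average of all tested compounds plus 3 SD, cut at about 25% in these data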;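 further: 0% = enzyme with DMSO only and 100% = wells lacking PAFAH1B3 protein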
PAFAH1B2 FP inh – PAFAH1B2 (human) inhibition; actives 1.2% (n = 340,000); P68402; recombinant PAFAH1B2, FP-rhodamine activity probe, fluorescence polarization; inhibition, % at 3.39 µM;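 active means inhibition above the mean of all tested compounds plus 3 SD, cut at about 24% in these data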;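 further: 0% = enzyme with DMSO and 100% = wells lacking PAFAH1B2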
Target sequence (P68402 whole entry, looked up): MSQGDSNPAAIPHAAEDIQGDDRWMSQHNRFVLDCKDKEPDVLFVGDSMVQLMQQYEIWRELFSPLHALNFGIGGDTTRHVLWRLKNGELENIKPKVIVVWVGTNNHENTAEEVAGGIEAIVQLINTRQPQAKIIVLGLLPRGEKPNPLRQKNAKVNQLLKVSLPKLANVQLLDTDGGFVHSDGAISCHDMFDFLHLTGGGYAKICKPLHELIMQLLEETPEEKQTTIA
PAFAH2 FP inh – inhibitors of human PAFAH2; Q99487; recombinant PAFAH2, FP-rhodamine activity probe, fluorescence polarization; inhibition, % at 3.39 µM; actives 0.99% (n = 340,000); AID 492956;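 active means inhibition above the mean over all tested compounds plus 3 SD, cut at about 30% in these data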;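 further: inhibitors block probe labeling of enzyme so polarization drops; 0% = enzyme with DMSO and 100% = wells lacking PAFAH2 protein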
PAFAH2 FP conf – PAFAH2 (human) inhibition, confirmed; shares compounds with PAFAH2 FP inh; recombinant PAFAH2, FP-rhodamine activity probe, fluorescence polarization; inhibition, % at 3.39 µM; actives 65% (n = 2,300); AID 493030;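 active means mean inhibition over three repeats above a set limit taken from the earlier primary screen, cut at about 30% in these data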;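 further: inhibitor blocks binding of rhodamine activity probe so polarization falls; 0% = enzyme with DMSO and 100% = wells lacking PAFAH2 protein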
Numbers without * were called inactive. In the library only some 3.4% were active in any assay of this set; here they are far more common.

How did CCC(C)N1C(=O)/C(=C\c2cc3c4c(c2)CCCN4CCC3)C(=O)NC1=S (centres undefined) do in these assays?
PP1 counter: 4; pPAFAH FP inh: 3; PP5 inh: -1; PAFAH1B3 FP inh: -5; PAFAH1B2 FP inh: 11; PAFAH2 FP inh: 36*; PAFAH2 FP conf: 20

Results for CCOc1ccc(-n2c(O)c(/C=C3\C=Nc4ccccc43)c(=O)[nH]c2=O)cc1 ?
PP1 counter: -2; pPAFAH FP inh: -2; PP5 inh: 0; PAFAH1B3 FP inh: -1; PAFAH1B2 FP inh: 6; PAFAH2 FP inh: 6

What do the screens show for `Cc1cc(/C=C2\C(=O)NC(=O)N(Cc3ccccc3Cl)C2=O)c(C)n1-c1ccc(C(=O)O)cc1`?
PP1 counter: -3; pPAFAH FP inh: 11; PP5 inh: 0; PAFAH1B3 FP inh: -1; PAFAH1B2 FP inh: 5; PAFAH2 FP inh: 34*; PAFAH2 FP conf: 24

What do the screens show for `Cn1cc(C(=O)OCC(=O)NC2(C#N)CCCCC2)c2ccccc21`?
PAFAH1B3 FP inh: 6; PAFAH1B2 FP inh: 6; PAFAH2 FP inh: 81*; PAFAH2 FP conf: 81*

How did CC(C)N1CCN(Cc2cccc([N+](=O)[O-])c2)CC1 do in these assays?
PP1 counter: -7; pPAFAH FP inh: 6; PP5 inh: 1; PAFAH1B3 FP inh: 5; PAFAH1B2 FP inh: 9; PAFAH2 FP inh: 117*; PAFAH2 FP conf: 5

How did CCN(CC)C(=O)Cn1cc(/C=C2\C(=O)NC(=O)N(c3ccccc3F)C2=O)c2ccccc21 do in these assays?
PP1 counter: -10; pPAFAH FP inh: -5; PP5 inh: -9; PAFAH1B3 FP inh: 10; PAFAH1B2 FP inh: 8; PAFAH2 FP inh: 15

How did COc1ccc(C(O)P(=O)(Oc2ccccc2)Oc2ccccc2)cc1 (centres undefined) do in these assays?
PP1 counter: 1; pPAFAH FP inh: -2; PP5 inh: 0; PAFAH1B3 FP inh: 5; PAFAH1B2 FP inh: -1; PAFAH2 FP inh: 33*; PAFAH2 FP conf: 18

How did Cn1cc(/C=C2\C(=O)NC(=O)N(c3ccccc3)C2=O)c2ccccc21 do in these assays?
PP1 counter: 1; pPAFAH FP inh: -1; PP5 inh: -1; PAFAH1B3 FP inh: 7; PAFAH1B2 FP inh: 5; PAFAH2 FP inh: 39*; PAFAH2 FP conf: 36*

What do the screens show for `Cc1cc(C=C2C(=O)NC(=S)NC2=O)c(C)n1C1CCCC1`?
PP1 counter: 6; pPAFAH FP inh: 10; PP5 inh: 0; PAFAH1B3 FP inh: 10; PAFAH1B2 FP inh: 12; PAFAH2 FP inh: 34*; PAFAH2 FP conf: 15

How did Cc1cc(C(=O)OCC(=O)Nc2cccc(F)c2)c(C)n1C1CC1 do in these assays?
PP1 counter: 14; pPAFAH FP inh: 6; PP5 inh: 4; PAFAH1B3 FP inh: 9; PAFAH1B2 FP inh: 1; PAFAH2 FP inh: 65*; PAFAH2 FP conf: 51*

Results for C=CCN1C(=O)/C(=C/c2cc(C)n(-c3cccnc3)c2C)C(=O)NC1=S ?
PP1 counter: -3; pPAFAH FP inh: 7; PP5 inh: -1; PAFAH1B3 FP inh: -1; PAFAH1B2 FP inh: 8; PAFAH2 FP inh: 31*; PAFAH2 FP conf: 10

What do the screens show for `CC(C)CCn1c(=O)c(C(=O)NCc2ccco2)c(O)c2ccccc21`?
PP1 counter: -2; pPAFAH FP inh: 1; PP5 inh: 2; PAFAH1B3 FP inh: 3; PAFAH1B2 FP inh: -4; PAFAH2 FP inh: -4

How did O=c1[nH]c(=O)n(-c2cccc(Cl)c2)c(O)c1C=NCCN1CCCCC1 do in these assays?
PP1 counter: -7; pPAFAH FP inh: 1; PP5 inh: -1; PAFAH1B3 FP inh: -2; PAFAH1B2 FP inh: -1; PAFAH2 FP inh: -8

How did O=C(COc1ccccc1)N1CCN(CCN2C(=O)c3cccc4cccc(c34)C2=O)CC1 do in these assays?
PP1 counter: -3; pPAFAH FP inh: 2; PP5 inh: 1; PAFAH1B3 FP inh: -7; PAFAH1B2 FP inh: -1; PAFAH2 FP inh: 1

How did NC(=O)Cn1cc(C(=O)c2ccccc2)c2ccccc21 do in these assays?
PP1 counter: 3; pPAFAH FP inh: 2; PP5 inh: -1; PAFAH1B3 FP inh: -7; PAFAH1B2 FP inh: -1; PAFAH2 FP inh: 2

Results for CC1[C@H]2Cc3ccc(O)cc3[C@]1(C)CCN2C (some centres undefined) ?
PAFAH1B3 FP inh: 10; PAFAH1B2 FP inh: 3; PAFAH2 FP inh: -2

What do the screens show for `Oc1c(Cl)cccc1Cc1cc(Cl)cc(Cl)c1O`?
PAFAH1B3 FP inh: 6; PAFAH1B2 FP inh: 5; PAFAH2 FP inh: 37*; PAFAH2 FP conf: 25

What do the screens show for `Cn1cc(C(=O)OCC(=O)N2CCCCC2)c2ccccc21`?
PP1 counter: 5; pPAFAH FP inh: -7; PP5 inh: 2; PAFAH1B3 FP inh: 5; PAFAH1B2 FP inh: 5; PAFAH2 FP inh: 1

Results for C=CCOC(=O)C1C(C(=O)O)C2(Cl)C(Cl)=C(Cl)C1(Cl)C2(Cl)Cl (centres undefined) ?
PAFAH1B3 FP inh: 8; PAFAH1B2 FP inh: 21; PAFAH2 FP inh: 31*; PAFAH2 FP conf: 21

How did Cc1cc(C(=O)OCC(=O)Nc2ccc(F)cc2)c(C)n1C1CC1 do in these assays?
PP1 counter: -1; pPAFAH FP inh: 7; PP5 inh: 1; PAFAH1B3 FP inh: 5; PAFAH1B2 FP inh: 0; PAFAH2 FP inh: 43*; PAFAH2 FP conf: 25

Results for CC(C)(C)n1cccc1/C=C1\C(=O)NC(=O)N(c2ccccc2)C1=O ?
PP1 counter: -1; pPAFAH FP inh: 2; PP5 inh: 3; PAFAH1B3 FP inh: -2; PAFAH1B2 FP inh: 9; PAFAH2 FP inh: 50*; PAFAH2 FP conf: 44*

What do the screens show for `O=S(=O)(O)C(=Cc1ccccc1)c1ccccc1` (tested in a mixture with another compound)?
PAFAH1B3 FP inh: 5; PAFAH1B2 FP inh: 18; PAFAH2 FP inh: 5

What do the screens show for `Cc1cc(/C=C2\C(=O)NC(=O)N(c3ccc(Cl)cc3)C2=O)c(C)n1-c1sc2c(c1C#N)CCCC2`?
PP1 counter: 11; pPAFAH FP inh: 13; PP5 inh: 2; PAFAH1B3 FP inh: 4; PAFAH1B2 FP inh: 3; PAFAH2 FP inh: 33*; PAFAH2 FP conf: 18

What do the screens show for `Cc1ccc(S(=O)(=O)Cc2ccc(C(=O)N3CCC4(CC3)OCCO4)o2)cc1`?
PP1 counter: -5; pPAFAH FP inh: 0; PP5 inh: 9; PAFAH1B3 FP inh: 5; PAFAH1B2 FP inh: 5; PAFAH2 FP inh: 11

How did Cc1ccccc1-n1c(C)cc(/C=C2/C(=O)NC(=O)N(Cc3ccco3)C2=O)c1C do in these assays?
PP1 counter: 3; pPAFAH FP inh: 6; PP5 inh: 1; PAFAH1B3 FP inh: 15; PAFAH1B2 FP inh: 3; PAFAH2 FP inh: 42*; PAFAH2 FP conf: 46*
